# Results taken from PubChem BioAssay AID1063 (University of Pittsburgh Molecular Library Screening Center, 2008).
# In all, about 200,000 compounds went through this assay and about 18,000 (9%) were called active. The list comes from a sample in which actives are over-represented; it also holds similar structures and randomly drawn compounds. A number with no mark means an inactive call. Cut-off read from the data, not from the text of the source: active = inhibition above about 50%; inactive = the rest.
# Assay: Leishmania major promastigote growth inhibition, primary screen (AID 1063);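 note: promastigotes grown with compound for 44 hours at 28 °C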
# Conditions: Leishmania major promastigotes, resazurin fluorescence viability; at 10 µM; active compounds read high
row,SMILES,inhibition
1,CCCCCC(=O)Nc1ccc(C(=O)N/N=C/c2ccc([N+](=O)[O-])cc2)cc1,34.7%
2,CCC1CCCCN1CCCNC(=O)c1cc2c(Cl)nc3ccccc3c2s1 (stereo not drawn),100% (active)
3,Cc1nn(Cc2ccc(Cl)cc2)c(Cl)c1/C=N/NC(=O)CNc1ccccc1F,8.05%
4,CC1CCC(C(C)C)C(=O)/C1=C\c1ccc(NC(=O)CCC(=O)O)cc1 (stereo not drawn),4.09%
5,Cc1ccc(C(=O)Nc2sc(Cc3ccc4c(c3)OCO4)c(C)c2C(N)=O)cc1,-6.82%
6,Cc1ccc(NC(=O)NNC(=O)c2sccc2-n2cccc2)cc1,-8.12%
7,CCCC(=O)NC(C)C(c1cccs1)N1CCN(c2ccccc2)CC1 (stereo not drawn),21.8%
8,COc1ccc(NC(=O)NC2CC3CCCC(C2)N3Cc2ccccc2)cc1 (stereo not drawn),66.9% (active)
9,O=c1c([N+](=O)[O-])cccn1Cc1ccc(F)cc1Cl,13.1%
10,COc1ccccc1N1CCN(C(=O)c2cn(-c3ccccc3)nc2-c2cccnc2)CC1,84.2% (active)
11,CCN(CC)c1ccc2cc(C(=O)O)c(=O)oc2c1,22.2%
12,CC1CCCCN1CC(=O)NCc1ccc2c(c1)OCO2 (stereo not drawn),4.4%
13,COc1ccc(S(=O)(=O)N2CCCCC2)cc1Br,-0.43%
14,COc1cccc(-n2c(=S)sc3c(=O)n(-c4ccccc4OC)c(SCC4OCCO4)nc32)c1,19.1%
15,CCCCc1nnc(NC(=O)CSc2nc(N)cc(=O)[nH]2)s1,1.7%
16,OCCNc1nc2ccccc2n1-c1ncnc2sc3c(c12)CCC3,60.8% (active)
17,O=C(Cc1ccccc1)N1CCN(S(=O)(=O)c2ccc([N+](=O)[O-])cc2)CC1,5.24%
18,CCn1c(CNS(=O)(=O)c2ccc(Cl)cc2)n[nH]c1=S,-0.27%
19,C/C(CC1CC(C)(C)OC1=O)=N/Nc1nc(-c2ccccc2)cs1 (stereo not drawn),55.5% (active)
20,COc1cc2c(cc1OC)C(c1ccc(C)o1)CC(=O)N2 (stereo not drawn),-5.73%
21,O=C(CSc1nnc(-c2ccc([N+](=O)[O-])cc2)o1)Nc1ccccn1,6.18%
22,Cc1ccc(S(=O)(=O)N2CCOCC2)cc1NC(=O)CSc1nnc(N)s1,-4.64%
23,CC1CC1C(=O)OCC(=O)c1c(N)n(C)c(=O)n(C)c1=O (stereo not drawn),-4.6%
24,Cc1cc(C)n(CC(O)CN(c2ccccc2)S(=O)(=O)c2ccc3ccccc3c2)n1 (stereo not drawn),61.1% (active)
25,COc1ccc(-n2nc3c(c2NC(=O)c2ccc(N4C(=O)CCC4=O)cc2)CSC3)cc1,-0.66%

row,SMILES,inhibition
1,COc1ccc(Oc2c(Cl)cnn(-c3ccccc3)c2=O)cc1,59.1% (active)
2,CC1CCCN(C(C(=O)Nc2ccc(C(C)C)cc2)c2ccc3c(c2)OCO3)C1 (stereo not drawn),26.3%
3,Cc1c(NC(=O)CSc2cccc3cccnc23)c(=O)n(-c2ccccc2)n1C,44.5%
4,COc1ccccc1CC(=O)Nc1ccc(F)cc1F,-6.42%
5,O=[N+]([O-])c1ccccc1NCc1ccc(Cl)cc1,-7.18%
6,O=C(NCc1ccco1)C(=O)c1cn(CC(=O)N2CCCCCC2)c2ccccc12,5.44%
7,Cc1cc(C)c(C#N)c(SCc2[nH]nc3c2C(c2ccccc2)C(C#N)=C(N)O3)n1 (stereo not drawn),8.99%
8,COc1cccc(NC(=S)N(CCc2c(C)[nH]c3ccccc23)Cc2ccco2)c1,19.9%
9,CCC(=O)NC(=S)Nc1ccc(NC(=O)c2ccco2)c(Cl)c1,-3.46%
10,COCc1c(C(=O)OCc2c(C)noc2C)oc2ccccc12,-3.77%
11,CCCc1cc(=O)[nH]c(SCC(=O)c2cc(C)n(CCC)c2C)n1,11.3%
12,CC1(C)CC(=O)CC2(C1)NCC(c1ccccc1Cl)c1c2[nH]c2ccccc12 (stereo not drawn),53.5% (active)
13,OCCC1CN(Cc2cccn2-c2nccs2)CCN1CCc1ccccc1 (stereo not drawn),11.3%
14,Cc1cc(N2CCN(Cc3ccc4c(c3)OCO4)CC2)n2ncnc2n1,12.7%
15,COc1ccc(Nc2cc(C)nc(-n3nc(C)cc3C)n2)cc1,28.9%
16,O=C(CSc1nnc(-c2cccs2)n1-c1ccccc1)NCc1ccco1,7.53%
17,Cc1ccnc(NC(=O)CCC(=O)N(CC(=O)NCCc2ccccc2)Cc2cccs2)c1,-4.68%
18,COc1cc2c(cc1O)C(SC)=NC(C)(C)C2,77.2% (active)
19,O=C1/C(=C/c2ccc3c(c2)OCO3)CCC/C1=C\c1ccc2c(c1)OCO2,39.8%
20,CCOC(=O)CSC1=N/C(=C/c2ccc(-n3cncn3)cc2)C(=O)N1C(C)=O,8.27%
21,COC(=O)/C(=C1\Oc2ccc(C(C)(C)C)cc2S1)C(F)(F)F,-4.31%
22,COc1ccc(/C=C/C(=O)c2ccc(OC)cc2O)cc1,7.64%
23,Cc1nn(-c2ccc([N+](=O)[O-])cc2)c(N)c1-c1ccccc1,-4.1%
24,O=C(COC(=O)c1ccc(F)cc1)Nc1nc2ccc([N+](=O)[O-])cc2s1,-3.1%
25,COc1ccccc1N1CCN(C(=O)c2c(-c3c(Cl)cccc3Cl)noc2C)CC1,98.5% (active)

row,SMILES,inhibition
1,CC(=O)Nc1ccc(S(=O)(=O)Nc2ccc(-c3ccc4nnc(C)n4n3)cc2)cc1,-6.31%
2,Brc1ccc(C2CC(c3ccccc3)=Nc3ccccc3N2)cc1 (stereo not drawn),27.2%
3,O=C(CN1CCN(Cc2ccc(F)cc2Cl)C1=O)NCc1cccs1,-13%
4,C/[N+]([O-])=C\c1ccc([N+](=O)[O-])o1,98.5% (active)
5,CCOc1ccc(S(=O)(=O)n2ccnc2)c2ccccc12,-5.02%
6,Cc1cc(N2CCOCC2)nc2ccc(NC(=S)N3CCN(Cc4ccccc4)CC3)cc12,36.5%
7,O=C1NC(c2ccc(-c3ccccc3[N+](=O)[O-])o2)C(C(=O)c2ccc(Cl)cc2)C(O)(C(F)(F)F)N1 (stereo not drawn),57.7% (active)
8,CN(C)CCn1c(=S)[nH]c2ccc(Cl)cc2c1=O,1.3%
9,COc1ccc(Cn2c(-c3ccc(Cl)cc3)c[n+]3ccccc23)cc1,99.2% (active)
10,COc1ccc(N(C)S(=O)(=O)c2cccc3nsnc23)cc1,-1.4%
11,O=C(/C=C/Sc1ncn[nH]1)c1ccc(Cl)cc1,100% (active)
12,O=C(CN1CCCC1)N1CCN(c2ccccc2)CC1,-4.42%
13,Cc1cccc(NC(=S)Nc2ccc3cn[nH]c3c2)c1,5.93%
14,CCNC(=O)CC1C(=O)N(c2ccc(F)cc2)C(=O)N1Cc1cccs1 (stereo not drawn),-6.2%
15,CC1CCC(NC(=O)C2c3ccccc3C(=O)N2Cc2ccc3c(c2)OCO3)CC1 (stereo not drawn),14.7%
16,CCOC(=O)C1(C)NC(c2ccco2)C2C(=O)N(c3ccccc3)C(=O)C21 (stereo not drawn),-8.75%
17,COCCCNC(NC(=O)c1ccc(OC)cc1)C(Cl)(Cl)Cl (stereo not drawn),-5.56%
18,Cc1ccc(C(=O)COC(=O)CCCC(=O)NC2CCCCC2)cc1[N+](=O)[O-],33.2%
19,COc1ccc(C2=NN(C(=O)c3cccnc3)C(c3ccccc3)C2)cc1 (stereo not drawn),5.17%
20,CCOc1ccccc1C(=O)NCCCn1ccnc1,0.51%
21,CCN(CC)c1ccc2oc(=O)c(C)nc2c1,96.6% (active)
22,COc1ccc(CNC(=O)COC(=O)/C=C/c2ccc(S(=O)(=O)N3CCOCC3)cc2)cc1,2.59%
23,Cc1c(C=O)n(C)n(-c2ccccc2)c1=O,0.34%
24,S=C(NCC1COc2ccccc2O1)Nc1ccc(Br)cc1 (stereo not drawn),-3.43%
25,Nc1nc(SCC(=O)NNc2c(Cl)cc(Cl)cc2Cl)n[nH]1,-7.01%

row,SMILES,inhibition
1,CCOC(=O)C1=C(C)NC(SC)=NC1c1ccccc1 (stereo not drawn),8.85%
2,CCNC(=O)NNC(=O)C1CC(c2cccs2)=NO1 (stereo not drawn),-8.39%
3,CC/C(Cc1ccccc1)=N/NC(=O)CCn1nnc2ccccc21,-2.64%
4,O=C(NNC(=O)c1ccc(Cl)cc1Cl)c1cccs1,-10.1%
5,CCN1CCCC1CNc1ncnc2c1[nH]c1ccc(F)cc12 (stereo not drawn),78.6% (active)
6,Clc1ccc(CN2CCN(/N=C/c3cccnc3)CC2)cc1,8.51%
7,OCCC#Cc1ccc(CN2CCN(Cc3ccsc3)C(CCO)C2)cc1 (stereo not drawn),-0.59%
8,CNC(=O)c1[nH]cnc1C(=O)N[C@@H](CC(C)C)C(=O)OCc1ccccc1,0.78%
9,Cc1ccc(CNC(=O)c2cccnc2Cl)cc1,0.71%
10,COc1ccccc1OCC(=O)OCn1c(SC)nnc(C)c1=O,58% (active)
11,COc1ccc(NC(=O)c2c(C)oc3c2CCCC3)cc1,-5.6%
12,COc1ccc(OC)c(NC(=O)CSc2nc3cccnc3n2C)c1,-3.05%
13,CC(=O)c1ccc(S(=O)(=O)Nc2ccc(C(=O)NCC(c3ccccc3)N(C)C)cc2)cc1 (stereo not drawn),0.26%
14,CCOC(=O)CSc1nc(C)cc2c1C(=O)OC2,3.71%
15,Cc1ccc(-c2noc(CC(c3ccccc3)c3ccccc3)n2)cc1,7.54%
16,O=C(NCc1ccc(Cl)cc1)NCc1ccc(Cl)cc1,-7.12%
17,CCOC(=O)C1=C(CC)Nc2ccccc2N=C1N,-8.37%
18,NC(=O)N1CCc2ccccc21,-6.03%
19,C/C(=N\N=C(N)N)c1ccc(Cl)cc1,98.8% (active)
20,COc1ccc(-c2nc(CN3CCN(c4ncccn4)CC3)c(C)o2)cc1C,30.8%
21,Cc1cc(-c2csc(N)n2)c(C)n1Cc1ccccc1,7.08%
22,Cc1nc(NC(=O)c2cccc(Cl)c2)sc1-c1csc(Nc2cccc(Cl)c2)n1,6.25%
23,Cc1nn(C)c(C)c1S(=O)(=O)N1CCC(CO)(Cc2ccc(Cl)cc2)CC1,2.5%
